The campaign covered roughly 37,000 compounds. About 100 (0.27%) were called active. The list comes from a sample in which actives are over-represented; it also holds similar structures and randomly drawn compounds. A number with no mark means an inactive call. Cut-off read from the data, not from the text of the source: active = inhibition above about 85%; inconclusive = no clear call, values can overlap the other calls; inactive = below about 68%.

For orientation: inhibition means the drop in the measured response relative to a control, in per cent.

A short description of this assay: inhibitors of MITF, primary screen, MITF inhibitor project, cell-based, luminescence (AID 2240).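 Note: human melanocyte line stably carrying TRPM1 promoter luciferase reporter.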 Particulars: TRPM1 promoter luciferase, 24 h, hits give high values, concentration not given here.
`COc1ccccc1NC(=O)CSc1ncc(-c2ccccc2)nn1`: the inhibition was -3.76%.

With `Cc1ccc(NC(=O)C(C)N(c2ccc(Cl)cc2)S(C)(=O)=O)c(C)c1` (configuration not stated), the inhibition is -5.76%.

With `O=C(CSc1nnc2c(n1)[nH]c1ccccc12)Nc1cccc(C(F)(F)F)c1`, the inhibition is 63.8%.

For the molecule `Cc1ccc(S(=O)(=O)Nc2ccc3c(c2)C(=O)N([C@@H](C)CO)C[C@@H](C)[C@H](CN(C)Cc2ccc(C(F)(F)F)cc2)O3)cc1`, the inhibition is 24.8%.

For `O=C(OC1=CC(=O)c2cccc3cccc1c23)c1ccccc1`, the inhibition is 26.1%.

As to `Cc1ccc(S(=O)(=O)N(C)C[C@@H]2Oc3ccc(NC(=O)Nc4ccc(F)cc4)cc3C(=O)N([C@H](C)CO)C[C@@H]2C)cc1`, the inhibition is -19.7%.

Consider `Cc1ccc(S(=O)(=O)N(C)C[C@H]2Oc3c(NS(=O)(=O)c4ccc(Cl)cc4)cccc3C(=O)N([C@H](C)CO)C[C@@H]2C)cc1`, for which the inhibition is 0.159%.

As for `NC(=S)c1cnn2c(C(F)(F)F)cc(C(F)(F)F)nc12`, the inhibition is 6.61%.

On to `C[C@H](CO)N1C[C@H](C)[C@H](CN(C)CC2CC2)Oc2ccc(NC(=O)c3ccncc3)cc2C1=O`, for which the inhibition is -11.7%.

For the molecule `CC(C)(O)C(O)COc1c2occc2cc2ccc(=O)oc12` (configuration not stated), the inhibition is -25%.

With `COc1ccc(S(=O)(=O)N(C)C[C@@H]2Oc3ccc(NS(=O)(=O)c4cn(C)cn4)cc3C(=O)N([C@@H](C)CO)C[C@@H]2C)cc1`, the inhibition is -3.33%.

Turning to `COc1ccc(CN(C)C[C@@H]2Oc3ccc(NC(=O)Nc4ccc(OC)cc4)cc3C(=O)N([C@H](C)CO)C[C@H]2C)cc1`, the inhibition was -5.96%.

For the molecule `C[C@H](CO)N1C[C@H](C)[C@H](CN(C)C(=O)Nc2ccccc2)Oc2ccc(NC(=O)C3CC3)cc2CC1=O`, the inhibition is -0.845%.

`C[C@@H]1CN([C@@H](C)CO)C(=O)c2cccc(NS(=O)(=O)c3cn(C)cn3)c2O[C@H]1CN(C)Cc1ccc(Cl)c(Cl)c1`: the inhibition is -17%.

`Cc1ccc(-c2nnc(Nc3ccc(C(=O)N(C)C)cc3)c3ccccc23)cc1S(N)(=O)=O`: the inhibition was -20.2%.

On to `Cc1cccc(NC(=O)CSc2nc3c(cc2C#N)CCCCC3)c1`, for which the inhibition is 0.0416%.

On to `O=C(CSc1nc2c(c(C(F)(F)F)n1)CCCC2)N1c2ccccc2Sc2ccccc21`, for which the inhibition is 11%.

For the molecule `C[C@H]1CN([C@@H](C)CO)C(=O)c2cc(NC(=O)Cn3cnnn3)ccc2O[C@@H]1CN(C)C(=O)Nc1ccccc1`, the inhibition is 5.69%.

Turning to `Cc1noc(C)c1NC(=O)Nc1ccc2c(c1)C(=O)N([C@@H](C)CO)C[C@@H](C)[C@H](CN(C)Cc1ccc(C(F)(F)F)cc1)O2`, the inhibition is -0.382%.

As to `C[C@H](CO)N1C[C@H](C)[C@@H](CN(C)Cc2ccc(C(F)(F)F)cc2)Oc2ccc(NC(=O)CCN3CCOCC3)cc2C1=O`, the inhibition is -9.07%.

Turning to `COc1ccc(S(=O)(=O)Nc2ccc3c(c2)CC(=O)N([C@@H](C)CO)C[C@@H](C)[C@@H](CN(C)C)O3)cc1`, the inhibition is -7.94%.

Regarding `CCc1cc2c(=O)n(-c3ccccc3)c(SCC(=O)O)nc2s1`, the inhibition is -1.73%.

As to `COc1ccc(NC(=O)Nc2ccc3c(c2)CC(=O)N([C@@H](C)CO)C[C@H](C)[C@@H](CN(C)CC2CCCCC2)O3)cc1`, the inhibition was -0.386%.

Regarding `Cc1cc(C)c(C)c(Oc2coc3cc(OCC(=O)Nc4ccccc4Cl)ccc3c2=O)c1`, the inhibition was -3.54%.

For the molecule `COc1ccc(S(=O)(=O)Nc2cccc3c2O[C@H](CN(C)C(=O)Nc2cccc4ccccc24)[C@H](C)CN([C@@H](C)CO)C3=O)cc1`, the inhibition is 4.99%.

Turning to `O=C(O)c1cccc(S(=O)(=O)Nc2ccc(O)cc2Sc2nc3ccccc3s2)c1`, the inhibition was 7.04%.

As for `O=C(CCn1nc(-c2ccccc2)c2ccccc2c1=O)Nc1cccc(Br)c1`, the inhibition is 6.27%.

With `Cc1scc(C(=O)NCCc2ccc(S(N)(=O)=O)cc2)c1-c1ccccc1`, the inhibition is 5.94%.

In the case of `C[C@@H]1CN([C@H](C)CO)C(=O)Cc2cc(NC(=O)Nc3ccc(C(F)(F)F)cc3)ccc2O[C@H]1CN(C)Cc1ccc(-c2ccccc2)cc1`, the inhibition was -11.6%.

On to `C[C@@H]1CN([C@@H](C)CO)C(=O)c2cc(NC(=O)Nc3cccc4ccccc34)ccc2O[C@H]1CN(C)Cc1ccc(Cl)c(Cl)c1`, for which the inhibition is 18.2%.

With `CC(=O)c1c(C)nn(CC(O)COc2ccc3cc(Br)ccc3c2)c1C` (configuration not stated), the inhibition is 50.6%.

Regarding `CC(C)(C)c1ccc(S(=O)(=O)NCC(=O)Nc2ccc(F)cc2)cc1`, the inhibition is 1.01%.

`O=C(CSc1nnc2n1CCCN2)c1ccccc1`: the inhibition is -27.2%.

For the molecule `O=C(c1nc2ncccn2n1)N(Cc1ccccc1)Cc1ccccc1`, the inhibition is 3.11%.

For the molecule `O=C(CSc1nnc(-c2ccccc2)n1-c1ccccc1)c1cccc([N+](=O)[O-])c1`, the inhibition is 5.69%.

Take `Cc1ccc(NC(=O)CSc2nc3ccccc3s2)cc1[N+](=O)[O-]`: the inhibition was -10%.

For the molecule `C[C@H](CO)N1C[C@H](C)[C@@H](CN(C)Cc2ccc(C(F)(F)F)cc2)Oc2c(NC(=O)NC3CCCCC3)cccc2C1=O`, the inhibition was 15.8%.

Take `C[C@@H]1CN([C@H](C)CO)C(=O)c2cc(NC(=O)CCCCCC(=O)Nc3ccccc3N)ccc2O[C@H]1CN(C)C(=O)Nc1ccc(C(F)(F)F)cc1`: the inhibition was 1.03%.

Regarding `COc1ccc(NC(=O)N(C)C[C@H]2Oc3c(NC(=O)C4CC4)cccc3C(=O)N([C@@H](C)CO)C[C@@H]2C)cc1`, the inhibition is 0.647%.

Regarding `C[C@H](CO)N1C[C@H](C)[C@H](CN(C)Cc2ccncc2)Oc2ccc(NS(=O)(=O)c3ccc(F)cc3)cc2CC1=O`, the inhibition was -14.1%.

Turning to `C[C@@H]1CN([C@@H](C)CO)C(=O)c2cc(NC(=O)Nc3ccccc3)ccc2O[C@H]1CN(C)C(=O)Nc1ccc(F)cc1`, the inhibition was 3.76%.

Take `O=C(CSc1nnc(-c2ccc(Br)cc2)o1)Nc1ccc2ccccc2c1`: the inhibition was -4.41%.

These data come from PubChem BioAssay AID2240 (Broad Institute, 2010).
